The source of these data is ChEMBL document CHEMBL1961873, “Compounds: GSK PKIS; Assays: Nanosyn kinase panel” (2012).

Assay [1] has as its target Mitogen-activated protein kinase 3 (Homo sapiens) (UniProt P27361). As to conditions: at 1 µM.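 Note: values are mean percent inhibition of MAPK3.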
Assay [2] addresses SRSF protein kinase 3 (Homo sapiens) (UniProt Q9UPE1). As to conditions: at 0.1 µM.
For assay [3] the target is unchanged. To be noted: at 1 µM.
In assay [4] the target is Mitogen-activated protein kinase 14 (Homo sapiens) (UniProt Q16539). To be noted: at 0.1 µM.
Mitogen-activated protein kinase 14 (Homo sapiens), sequence (Q16539 whole entry): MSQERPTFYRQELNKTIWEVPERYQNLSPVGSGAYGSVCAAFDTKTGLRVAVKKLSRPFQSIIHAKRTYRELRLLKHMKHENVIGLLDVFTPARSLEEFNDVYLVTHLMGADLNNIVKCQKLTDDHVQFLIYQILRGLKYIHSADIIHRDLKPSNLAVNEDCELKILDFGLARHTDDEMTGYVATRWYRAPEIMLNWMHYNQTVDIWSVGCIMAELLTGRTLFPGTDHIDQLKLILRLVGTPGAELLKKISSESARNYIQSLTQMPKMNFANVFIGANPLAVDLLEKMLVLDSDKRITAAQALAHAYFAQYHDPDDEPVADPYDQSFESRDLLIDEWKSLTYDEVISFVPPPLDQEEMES
For assay [5] the target is unchanged. As to conditions: at 1 µM.
Assay [6] concerns the target Mitogen-activated protein kinase 11 (Homo sapiens) (UniProt Q15759). As to conditions: at 0.1 µM.
Assay [7] has the same target. To be noted: at 1 µM.
Assay [8] concerns the target T1, Mitogen-activated protein kinase 13 (Homo sapiens) (UniProt O15264).
T1 sequence (whole entry): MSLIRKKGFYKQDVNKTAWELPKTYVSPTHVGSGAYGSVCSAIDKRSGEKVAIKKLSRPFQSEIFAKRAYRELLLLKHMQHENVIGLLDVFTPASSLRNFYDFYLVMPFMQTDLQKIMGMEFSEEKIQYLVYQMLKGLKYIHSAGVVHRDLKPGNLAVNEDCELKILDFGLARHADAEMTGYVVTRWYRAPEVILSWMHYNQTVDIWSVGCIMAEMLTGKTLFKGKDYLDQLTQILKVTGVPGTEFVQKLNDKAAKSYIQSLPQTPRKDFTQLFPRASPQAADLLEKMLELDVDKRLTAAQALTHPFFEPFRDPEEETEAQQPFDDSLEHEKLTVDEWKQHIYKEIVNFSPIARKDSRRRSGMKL
As to conditions: at 0.1 µM.

Assay [9] addresses T1, Mitogen-activated protein kinase 13 (Homo sapiens). As to conditions: at 1 µM.
The target in assay [10] is T2, Mitogen-activated protein kinase 12 (Homo sapiens) (UniProt P53778).
T2 sequence (whole entry): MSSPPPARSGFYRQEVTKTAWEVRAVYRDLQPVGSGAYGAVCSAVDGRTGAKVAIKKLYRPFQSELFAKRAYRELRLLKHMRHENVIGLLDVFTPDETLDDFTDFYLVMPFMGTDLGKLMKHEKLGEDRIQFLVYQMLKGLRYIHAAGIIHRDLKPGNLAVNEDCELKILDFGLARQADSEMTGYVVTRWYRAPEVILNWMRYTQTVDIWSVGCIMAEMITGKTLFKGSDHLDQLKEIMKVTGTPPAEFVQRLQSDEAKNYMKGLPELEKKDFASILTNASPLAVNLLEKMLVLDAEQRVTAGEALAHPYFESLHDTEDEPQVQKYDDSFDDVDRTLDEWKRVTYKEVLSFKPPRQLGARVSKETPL
To be noted: at 0.1 µM.

Assay [11] has as its target T2, Mitogen-activated protein kinase 12 (Homo sapiens). As to conditions: at 1 µM.
Assay [12] concerns the target SRSF protein kinase 1 (Homo sapiens) (UniProt Q96SB4). As to conditions: at 0.1 µM.
The target is the same in assay [13]. As to conditions: at 1 µM.
Assay [14] deals with Phosphatidylinositol 4,5-bisphosphate 3-kinase catalytic subunit alpha isoform (Homo sapiens) (UniProt P42336). To be noted: at 0.1 µM.
Phosphatidylinositol 4,5-bisphosphate 3-kinase catalytic subunit alpha isoform (Homo sapiens), sequence (P42336 whole entry, canonical isoform): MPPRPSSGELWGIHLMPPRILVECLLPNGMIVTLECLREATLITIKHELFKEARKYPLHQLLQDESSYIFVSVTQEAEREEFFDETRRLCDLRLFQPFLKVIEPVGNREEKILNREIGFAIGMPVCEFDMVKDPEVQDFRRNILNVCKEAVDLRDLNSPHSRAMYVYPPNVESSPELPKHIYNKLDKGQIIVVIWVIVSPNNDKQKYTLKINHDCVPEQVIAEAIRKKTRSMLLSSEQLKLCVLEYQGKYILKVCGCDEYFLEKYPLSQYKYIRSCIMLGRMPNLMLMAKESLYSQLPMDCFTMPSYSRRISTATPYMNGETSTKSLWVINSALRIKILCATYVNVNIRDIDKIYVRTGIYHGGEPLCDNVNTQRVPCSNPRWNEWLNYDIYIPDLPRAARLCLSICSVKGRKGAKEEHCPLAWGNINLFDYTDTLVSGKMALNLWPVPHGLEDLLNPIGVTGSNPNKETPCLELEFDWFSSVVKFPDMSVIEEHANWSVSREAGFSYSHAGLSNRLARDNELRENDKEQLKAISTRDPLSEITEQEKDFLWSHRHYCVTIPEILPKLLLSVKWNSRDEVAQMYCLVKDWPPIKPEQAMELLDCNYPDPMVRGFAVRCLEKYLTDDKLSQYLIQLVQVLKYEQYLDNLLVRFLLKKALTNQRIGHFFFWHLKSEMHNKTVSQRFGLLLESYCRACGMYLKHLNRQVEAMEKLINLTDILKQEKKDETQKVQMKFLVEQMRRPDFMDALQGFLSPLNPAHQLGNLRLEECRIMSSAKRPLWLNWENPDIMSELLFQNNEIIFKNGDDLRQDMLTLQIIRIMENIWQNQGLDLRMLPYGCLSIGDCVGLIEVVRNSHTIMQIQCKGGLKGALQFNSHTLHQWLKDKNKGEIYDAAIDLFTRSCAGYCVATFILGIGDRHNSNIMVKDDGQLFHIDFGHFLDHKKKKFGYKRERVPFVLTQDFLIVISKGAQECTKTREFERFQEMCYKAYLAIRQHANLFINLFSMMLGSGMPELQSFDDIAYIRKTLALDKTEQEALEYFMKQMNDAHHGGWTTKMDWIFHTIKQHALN
The target is the same in assay [15]. To be noted: at 1 µM.
Assay [16] deals with T3, Phosphatidylinositol 4,5-bisphosphate 3-kinase catalytic subunit delta isoform (Homo sapiens) (UniProt O00329).
T3 sequence (whole entry): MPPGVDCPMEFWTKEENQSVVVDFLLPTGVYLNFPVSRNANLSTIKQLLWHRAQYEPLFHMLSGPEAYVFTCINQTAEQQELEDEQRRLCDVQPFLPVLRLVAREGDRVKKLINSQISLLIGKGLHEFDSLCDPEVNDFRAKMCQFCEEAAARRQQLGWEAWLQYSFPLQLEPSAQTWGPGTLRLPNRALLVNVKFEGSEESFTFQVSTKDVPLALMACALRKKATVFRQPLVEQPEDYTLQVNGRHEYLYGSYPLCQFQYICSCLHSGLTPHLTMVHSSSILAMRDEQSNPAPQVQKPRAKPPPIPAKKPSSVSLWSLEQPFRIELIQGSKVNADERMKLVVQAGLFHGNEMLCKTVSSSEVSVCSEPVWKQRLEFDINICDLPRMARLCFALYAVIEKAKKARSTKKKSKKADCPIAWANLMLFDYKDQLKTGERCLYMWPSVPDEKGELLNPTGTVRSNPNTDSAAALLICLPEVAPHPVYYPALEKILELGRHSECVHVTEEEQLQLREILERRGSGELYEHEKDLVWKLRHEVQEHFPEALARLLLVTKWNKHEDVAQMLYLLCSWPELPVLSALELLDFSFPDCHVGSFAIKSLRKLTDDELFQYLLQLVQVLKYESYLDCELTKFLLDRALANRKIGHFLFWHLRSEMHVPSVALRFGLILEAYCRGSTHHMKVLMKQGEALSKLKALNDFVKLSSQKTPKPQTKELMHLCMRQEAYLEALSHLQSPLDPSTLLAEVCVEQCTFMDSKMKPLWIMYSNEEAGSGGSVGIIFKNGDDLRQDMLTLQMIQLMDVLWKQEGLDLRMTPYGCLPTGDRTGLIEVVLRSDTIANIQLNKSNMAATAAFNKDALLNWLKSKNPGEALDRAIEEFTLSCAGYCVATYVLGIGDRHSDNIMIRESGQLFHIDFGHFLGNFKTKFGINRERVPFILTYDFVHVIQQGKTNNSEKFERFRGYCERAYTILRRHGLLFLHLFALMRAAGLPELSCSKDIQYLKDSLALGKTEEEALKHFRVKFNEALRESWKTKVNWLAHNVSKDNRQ
To be noted: at 0.1 µM.

The target of assay [17] is T3, Phosphatidylinositol 4,5-bisphosphate 3-kinase catalytic subunit delta isoform (Homo sapiens). As to conditions: at 1 µM.
Assay [18] concerns the target Phosphatidylinositol 4-kinase beta (Homo sapiens) (UniProt Q9UBF8). To be noted: at 0.1 µM.
The target is the same in assay [19]. As to conditions: at 1 µM.
Assay [20] deals with Sphingosine kinase 1 (Homo sapiens) (UniProt Q9NYA1). As to conditions: at 0.1 µM.
Sphingosine kinase 1 (Homo sapiens), sequence (Q9NYA1 whole entry): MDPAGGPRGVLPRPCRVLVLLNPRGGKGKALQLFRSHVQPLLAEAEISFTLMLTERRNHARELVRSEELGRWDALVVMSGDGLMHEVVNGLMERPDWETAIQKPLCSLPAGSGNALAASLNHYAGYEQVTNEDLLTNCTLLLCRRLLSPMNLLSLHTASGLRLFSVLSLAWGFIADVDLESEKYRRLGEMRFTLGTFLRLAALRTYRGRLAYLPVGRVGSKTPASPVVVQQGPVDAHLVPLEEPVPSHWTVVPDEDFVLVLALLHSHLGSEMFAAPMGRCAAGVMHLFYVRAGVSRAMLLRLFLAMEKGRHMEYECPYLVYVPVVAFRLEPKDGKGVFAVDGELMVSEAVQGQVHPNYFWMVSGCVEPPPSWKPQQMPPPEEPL

Structures are written as SMILES.

Mitogen-activated protein kinase 3 (Homo sapiens), sequence (P27361 whole entry): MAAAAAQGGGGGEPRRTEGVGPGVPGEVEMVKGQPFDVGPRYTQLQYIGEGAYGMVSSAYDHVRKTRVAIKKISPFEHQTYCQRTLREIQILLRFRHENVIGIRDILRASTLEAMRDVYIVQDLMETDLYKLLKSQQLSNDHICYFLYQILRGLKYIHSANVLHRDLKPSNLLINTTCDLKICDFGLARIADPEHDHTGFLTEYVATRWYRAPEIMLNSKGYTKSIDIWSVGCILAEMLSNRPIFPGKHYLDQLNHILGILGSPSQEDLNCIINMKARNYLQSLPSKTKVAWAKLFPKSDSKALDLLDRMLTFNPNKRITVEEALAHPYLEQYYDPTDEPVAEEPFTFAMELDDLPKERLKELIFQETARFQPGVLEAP
Phosphatidylinositol 4-kinase beta (Homo sapiens), sequence (Q9UBF8 2-816 limits assumed): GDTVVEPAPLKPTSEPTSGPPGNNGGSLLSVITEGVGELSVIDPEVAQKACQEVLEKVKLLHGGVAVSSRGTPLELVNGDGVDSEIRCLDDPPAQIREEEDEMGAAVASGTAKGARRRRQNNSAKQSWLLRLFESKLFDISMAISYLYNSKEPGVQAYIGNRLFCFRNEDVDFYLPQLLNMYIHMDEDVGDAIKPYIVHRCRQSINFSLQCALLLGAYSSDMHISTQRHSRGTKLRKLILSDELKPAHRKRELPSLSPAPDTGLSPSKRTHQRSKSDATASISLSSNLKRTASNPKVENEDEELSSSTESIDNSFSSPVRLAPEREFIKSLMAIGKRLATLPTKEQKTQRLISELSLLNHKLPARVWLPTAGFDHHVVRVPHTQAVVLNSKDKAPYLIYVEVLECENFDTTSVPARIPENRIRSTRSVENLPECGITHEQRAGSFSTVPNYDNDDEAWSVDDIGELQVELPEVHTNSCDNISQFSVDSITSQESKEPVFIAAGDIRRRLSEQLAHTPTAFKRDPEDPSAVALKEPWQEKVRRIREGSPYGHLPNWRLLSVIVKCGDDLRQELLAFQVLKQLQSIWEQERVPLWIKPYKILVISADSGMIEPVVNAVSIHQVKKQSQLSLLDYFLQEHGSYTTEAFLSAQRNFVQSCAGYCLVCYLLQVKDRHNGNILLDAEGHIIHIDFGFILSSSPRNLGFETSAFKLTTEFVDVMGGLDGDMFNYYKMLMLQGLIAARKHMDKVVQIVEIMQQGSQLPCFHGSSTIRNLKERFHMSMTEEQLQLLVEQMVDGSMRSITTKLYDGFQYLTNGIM
Mitogen-activated protein kinase 11 (Homo sapiens), sequence (Q15759 whole entry): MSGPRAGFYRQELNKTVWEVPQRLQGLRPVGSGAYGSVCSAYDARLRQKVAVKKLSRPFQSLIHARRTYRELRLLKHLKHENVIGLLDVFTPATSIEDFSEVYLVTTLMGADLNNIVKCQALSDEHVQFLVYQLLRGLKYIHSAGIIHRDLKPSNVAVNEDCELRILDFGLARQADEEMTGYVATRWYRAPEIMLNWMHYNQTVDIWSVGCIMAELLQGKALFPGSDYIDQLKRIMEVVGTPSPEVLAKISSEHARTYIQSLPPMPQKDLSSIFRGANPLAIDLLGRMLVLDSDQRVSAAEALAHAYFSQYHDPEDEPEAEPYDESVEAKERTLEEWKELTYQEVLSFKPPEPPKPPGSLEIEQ
SRSF protein kinase 1 (Homo sapiens), sequence (Q96SB4 whole entry): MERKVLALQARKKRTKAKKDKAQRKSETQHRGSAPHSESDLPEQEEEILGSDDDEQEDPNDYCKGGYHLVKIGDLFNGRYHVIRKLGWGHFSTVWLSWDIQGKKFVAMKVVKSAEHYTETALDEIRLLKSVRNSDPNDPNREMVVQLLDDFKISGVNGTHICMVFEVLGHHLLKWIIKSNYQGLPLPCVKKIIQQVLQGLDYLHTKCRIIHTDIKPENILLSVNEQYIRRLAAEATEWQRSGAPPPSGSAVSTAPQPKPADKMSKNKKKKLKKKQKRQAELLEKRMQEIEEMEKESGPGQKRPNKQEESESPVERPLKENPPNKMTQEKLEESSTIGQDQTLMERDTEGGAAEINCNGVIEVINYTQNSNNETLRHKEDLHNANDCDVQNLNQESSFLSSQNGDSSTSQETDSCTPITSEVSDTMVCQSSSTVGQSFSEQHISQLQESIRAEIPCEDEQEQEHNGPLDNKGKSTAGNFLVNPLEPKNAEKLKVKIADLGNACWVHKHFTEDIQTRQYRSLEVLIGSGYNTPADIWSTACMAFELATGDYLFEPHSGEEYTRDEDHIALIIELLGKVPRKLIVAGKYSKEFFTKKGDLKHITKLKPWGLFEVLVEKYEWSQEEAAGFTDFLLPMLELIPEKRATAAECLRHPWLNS
SRSF protein kinase 3 (Homo sapiens), sequence (Q9UPE1 whole entry): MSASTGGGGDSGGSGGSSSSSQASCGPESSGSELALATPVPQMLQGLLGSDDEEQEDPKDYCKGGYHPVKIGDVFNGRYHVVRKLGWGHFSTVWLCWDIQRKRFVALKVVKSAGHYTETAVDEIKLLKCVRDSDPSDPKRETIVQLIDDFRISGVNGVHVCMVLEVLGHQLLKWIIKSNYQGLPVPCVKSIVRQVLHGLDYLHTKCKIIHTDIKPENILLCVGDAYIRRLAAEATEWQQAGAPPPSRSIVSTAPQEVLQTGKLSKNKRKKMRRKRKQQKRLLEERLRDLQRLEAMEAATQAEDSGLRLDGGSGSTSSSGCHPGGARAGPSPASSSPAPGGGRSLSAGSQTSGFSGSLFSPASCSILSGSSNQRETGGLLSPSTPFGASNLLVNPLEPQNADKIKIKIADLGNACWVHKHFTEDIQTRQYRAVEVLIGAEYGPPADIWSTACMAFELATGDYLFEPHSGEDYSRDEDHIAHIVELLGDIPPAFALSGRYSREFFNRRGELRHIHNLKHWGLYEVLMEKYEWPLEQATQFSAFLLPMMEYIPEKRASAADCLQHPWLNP

As a reminder, the inhibition is the relative decrease from the control value, in per cent. `c1ccc(COc2ccc(Nc3ncnc4ccc(-c5ccco5)cc34)cc2)cc1`: the inhibition in [1] is 1.18%; in assay [2], -1.34%; in [3], -0.68%; in [4], 2.18%; in assay [5], 2.81%; in [6] it was 1.43%. Moreover, the inhibition in assay [7] is 0.27%; in assay [8], 0.6%; in assay [9], -0.53%; in [10] it was 0.76%; in assay [11], 0.69%; in [12], -1.86%. For the same molecule, the inhibition in assay [13] is -1.65%; in [14], 0.06%; in assay [15], 2.59%; in assay [16], 3.33%; in [17], 4.52%; in assay [18], -1.76%. Further, the inhibition in assay [19] was -1.04%; in assay [20] it was 1.84%.
Turning to `CCc1nn2ncccc2c1-c1ccnc(NC2CC2)n1`, the inhibition is 4.9% in [1]; -0.73% in [2]; -0.47% in [3]; 4.19% in [4]; 7.08% in assay [5]; 5.64% in assay [6]. The inhibition in assay [7] was 7.82%; in assay [8] it was 3.24%; in assay [9], 3.22%; in [10], 2.35%; in [11], 3.05%; in [12], -1.37%. The inhibition is -0.37% in assay [13]; 1.28% in assay [14]; 1.26% in assay [15]; 0.07% in assay [16]; 0.87% in [17]; 5.11% in assay [18]. Also, the values for the inhibition in assay [19] and in assay [20] were 8.09% and -2.72%, respectively.
Consider `COC(=O)Nc1nc2ccc(S(=O)(=O)c3ccc(NC(=O)Nc4cc(C(F)(F)F)ccc4F)cc3)cc2[nH]1`, for which the inhibition in [1] is 3.32%; in assay [2], -1.38%; in [3] it was -1.81%; in assay [4], 3.23%; in assay [5], 8.81%; in assay [6], 8.26%. Further, the inhibition is 8.9% in assay [7]; 1.33% in assay [8]; 2.66% in assay [9]; 1.77% in [10]; 2.36% in assay [11]; -1.52% in assay [12]. Moreover, the inhibition was -4.55% in assay [13]; 0.87% in assay [14]; 2.69% in assay [15]; 2.19% in assay [16]; 2.98% in assay [17]; 1.19% in [18]. Also, the inhibition in assay [19] is 1.36%; in assay [20] it was -0.71%.
For the molecule `O=C(Nc1n[nH]c2cc(-c3ccc(F)cc3)ccc12)C1CC1`, the inhibition in [1] was 0.11%; in assay [2], -0.27%; in [3], 0.1%; in [4] it was 3.02%; in assay [5] it was 7.71%; in assay [6], 3.42%. The inhibition in assay [7] is 7.25%; in assay [8], 2.38%; in assay [9] it was 4.36%; in assay [10], 2.05%; in assay [11], 2.53%; in [12], -1.78%. For the same molecule, the inhibition in assay [13] was -2.19%; in [14] it was 5.93%; in [15], 9.6%; in assay [16] it was 7.39%; in assay [17], 10.8%; in assay [18], 3.38%. For the same molecule, the inhibition in assay [19] is -2.55%; in [20], 2.17%.
Consider `[O-][S+]1CCN(Cc2ccc(-c3ccc4ncnc(Nc5ccc(OCc6cccc(F)c6)c(Cl)c5)c4c3)o2)CC1`, for which the inhibition is 4.13% in assay [1]; -2.3% in [2]; -1% in assay [3]; 15.9% in [4]; 14.9% in assay [5]; 7.73% in assay [6]. Moreover, the inhibition in [7] is 6.99%; in assay [8], 4.67%; in assay [9], 3%; in assay [10], 3.02%; in [11], 4.04%; in [12] it was -1.9%. Moreover, the inhibition in assay [13] was -2.12%; in assay [14], 5.72%; in [15] it was 6.58%; in [16], 2.17%; in [17] it was 6.89%; in [18], 0.59%. For the same molecule, the inhibition in assay [19] is -7.5%; in [20], -0.15%.
For `CCn1c(-c2nonc2N)nc2ccccc21`, the inhibition in assay [1] is 1.82%; in assay [2], 2.33%; in [3] it was 1.24%; in assay [4] it was 1.01%; in assay [5] it was 4.34%; in assay [6], 3.58%. Besides, the inhibition was 4.06% in [7]; 2.36% in assay [8]; 3.3% in assay [9]; 0.66% in assay [10]; 1.22% in assay [11]; -2.61% in assay [12]. Further, the inhibition in [13] is -2.83%; in [14], 3.75%; in [15], 1.82%; in [16], 3.37%; in assay [17] it was 3.25%; in assay [18] it was 7.06%. The inhibition amounted to 0.95% in [19] and 0.28% in assay [20].
Turning to `CC(C)(CO)CNC(=O)c1ccc2c(c1)/C(=N/Nc1ccc(S(N)(=O)=O)cc1)C(=O)N2`, the inhibition in [1] is 16.6%; in assay [2], -0.87%; in assay [3], -1.79%; in assay [4], 2.1%; in [5], 1.84%; in assay [6], 2.96%. Further, the inhibition in assay [7] was 9.13%; in assay [8] it was -0.56%; in assay [9], 0.83%; in assay [10] it was -0.2%; in [11], 0.79%; in assay [12] it was -1.95%. For the same molecule, the inhibition in [13] is -1.91%; in [14], -2.03%; in [15], -1.12%; in [16], -0.73%; in assay [17], 2.18%; in [18] it was -1.03%. In addition, the values for the inhibition in assay [19] and in [20] were -0.32% and 0.09%, respectively.
